Reference: the supplement of paper PMC6555819

Experiments:
Experiment in all cases: PBM binding z-score (relative to random genomic background probes); higher = stronger binding; sequences stand for … in GC…GCGATTGACAGCGTAGAATGAAGG
[1] = test system: RARb homodimer (NR concentration 270 nM)
Method in brief: (§1)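 Ligand-free nuclear receptor dimers were bound for 1 h to custom Agilent 4×180K protein-binding microarrays. Detection used antibodies against each partner (one per run). Binding z-scores rest on regression-normalized fluorescence, with random background probes as the reference.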

[2] = test system: RARg:RXRa (NR concentration 270 nM, RXRa partner concentration 90 nM)
Method in brief: as §1

[3] = test system: RARg homodimer (NR concentration 270 nM)
Method in brief: as §1

[4] = test system: RXRa DBDmut IVT, anti-RXR (DBD mutation: RXRa K156A/R161A, NR concentration 90 nM)
Method in brief: as §1

[5] = test system: RXRa homodimer (NR concentration 180 nM)
Method in brief: as §1

[6] = test system: THRa:RXRa (NR concentration 90 nM, RXRa partner concentration 90 nM)
Method in brief: as §1

[7] = test system: THRa homodimer (NR concentration 90 nM)
Method in brief: as §1

[8] = test system: VDR homodimer (NR concentration 270 nM)
Method in brief: as §1

Sequence	PBM binding z-score [1]	PBM binding z-score [2]	PBM binding z-score [3]	PBM binding z-score [4]	PBM binding z-score [5]	PBM binding z-score [6]	PBM binding z-score [7]	PBM binding z-score [8]
CGCCCAAGGTCAATGCTAGGTCAGTGAAAGCATT	5.07	7.39	6.43	2.91	5.06	4.28	2.72	2.51
GCTCGGAGGACAATGTCAGAGCTTTGTCCGTAGA	0.0448	-0.133	0.0822	0.18	-0.593	0.348	-0.612	-0.447
TCGAGTAGGTTAGGGGCATGCAGAATGGCGTCGA	1.07	0.351	0.462	0.22	0.663	0.973	0.12	0.0612
CGTCCAAGGTGAGCAGGTCAGTGAAAGCGACGTG	2.7	2.24	2.37	-0.254	1.09	2	0.649	-0.353
AGTCAAAGTTCATCTAGGGAACGTAAGATATGCT	3.82	5.57	6.19	4.67	4.53	2.92	-0.658	4.63
ACTAGCAGGCCAATTTTGGGTCACTCAAACAAAG	2.11	1.59	1.25	-0.264	0.898	2.34	1.24	-0.032
ACAATGAGGTTAAGATCAGGGAAACAGAATACAT	0.906	2.33	1.7	1.33	2.53	2.51	0.954	0.941
GCTAGTTGGTCAGTGAAAGGTCACACACCGGTCG	4.96	5.66	4.94	0.305	5.62	3.42	1.71	1.73
GCGACTGGGGCATCAGCATGTTACCATAACTTAA	0.222	0.263	0.143	0.363	0.217	0.125	-0.404	-0.64
GATACAGGGTCAAGGCCAGATTACGCGTATTGAT	3.73	5.64	5.39	2.72	6.08	3.68	1.61	2.09
GCTTGTAGATAAAGGTTAAGAAAGACTAAGCTAA	0.948	1.29	1	-0.0132	1.86	1	-0.76	-0.0184
GTGACTGGGGCATCAGCAGGTTACCATAACTTAA	1.3	1.36	0.86	-0.0186	0.481	1.09	0.198	-0.0019
GGAACGAGGGCAAGTTGATAGTAGAGTTTGATGG	1.75	1.54	2.17	2.51	0.814	1.36	0.454	2.31
TCTGCTAGGTCAAGGATGGTCAGCTAATCTGCTA	3.49	3.97	4.85	0.94	2.6	2.88	0.621	-0.0676
TCGAGTAGGTTACCATTGGGGCATTCAGCTTTCT	0.675	0.565	0.217	0.45	0.293	0.633	-0.238	-0.46
GCAGACAGGTGAAACGCAGCTAACTCAGGGTGGC	-0.474	-0.209	-0.0146	-0.543	-0.0388	-0.192	-0.872	-1.11
GCAGACAGGTGAAACGCACGTAACTCAGGGTGGC	-0.115	0.327	0.0511	-0.335	0.528	-0.124	-0.367	-0.768
AGAAAGAGGTTACCAAAGATCAGGGAAACGCTTG	1.03	2.51	1.84	0.282	3.17	1.91	-0.577	-0.0812
TTACCAAGGTGAGCTGAGGTTGTTGATCCAACTC	0.122	-0.185	0.109	-0.414	-0.0103	3.29	0.439	-0.373
CCTTACGGGTCTCTGACAGGTTATAGCATTTGGA	-0.0333	0.29	0.275	0.321	0.277	0.0789	-0.175	-0.188
CAAACTAGGTCAAAGATCAAAGTCGAGCCAACCA	2.5	4.93	4.62	1.97	5.28	2.9	0.494	0.479
CGAACTAGGTCCTCCAGGACAGTGAATACATTGA	-0.151	0.0122	0.149	0.211	0.00298	1.41	0.816	-0.221
GCTAGCAGGCCATTTGAGTCACTCAATGACGGGC	-0.381	-0.0759	0.0765	-0.0136	-0.11	0.249	-1.02	-0.525
TCAGTCAGGTGAAGGTAACTCAGGTACGCAGTCG	0.729	0.735	0.793	0.667	0.742	2.32	1.34	-0.131
TGTCAAAGTTCAAAGATAACGTAAGTATCCACAC	3.35	5.44	6.18	4.22	4.6	1.86	-0.41	3.32
GCTAATAGTTGAAAGGGCAACCGAATGATTCTCG	2.13	1.68	1.44	0.805	1.76	0.716	-0.4	0.235

Sequence	PBM binding z-score [1]	PBM binding z-score [2]	PBM binding z-score [3]	PBM binding z-score [4]	PBM binding z-score [5]	PBM binding z-score [6]	PBM binding z-score [7]	PBM binding z-score [8]
TCGAGCAGGCCAGAGGGTCACTCAAGAGGTACGG	2.68	2.77	2.03	-0.586	2.65	1.51	-0.421	0.462
CCTAGCAGGCCAGGGTCACTCGAGCATTTCGCTT	2.57	3.06	2.18	0.188	3.57	2.83	0.909	1.33
CCAGACAGGTGAAAGGGAACTCAGTCTGGTACGC	0.101	0.15	0.299	-0.242	0.59	0.0918	-0.374	0.0555
CAAACTAGGTCAAAGGTCATAGTCGAGCCAACCA	5.28	8.65	6.91	2.92	10.3	4.84	1.91	3.55
CCGGCTAGGTCATGGTCAGCTAATCTACAGTATG	3.33	4.11	4.99	1.48	3.01	2.99	1.57	0.619
TAGCCTAGGTCATGCGGGCCAGTCTAGTGTCGGC	2.8	3.86	4.19	0.255	2.42	2.75	0.583	0.569
TCTTGTGGATCAAGCAGGTTAAGAAAGCCTGAGT	0.266	-0.132	-0.515	0.604	0.211	0.309	-0.303	0.15
ATCGAAAGGCCGACGAGGTGAGTATACACCGTTT	0.596	0.783	1.08	-0.604	0.344	1.5	0.378	-0.425
TCATATAGGTAAACAGGTGTAAGTCCGTAAGTTA	0.165	0.307	0.308	1.57	0.982	0.356	0.324	0.657
CCTTACGGGTCACGCGGTTATAGCACGACGAGCG	3.87	5.86	5.88	1.3	6.68	3.17	0.416	1.19
GCATATTGGTAATACAAGGTGAAAGTCCGATTGT	0.603	0.0948	0.327	0.349	0.367	2.39	1	-0.108
TTACCAAGGAGAGCTGAGGTCGTTGATCCAACTC	0.714	0.0578	-0.138	-0.0158	0.657	2.56	1.2	2.11
GCTCGGAGGACAAGGTCTGAGCTTTGTCCGTAGA	0.301	-0.104	0.27	-0.359	-0.785	0.705	-0.422	-0.592
TCTTGTAGATCAACGGTTAAGAAAGCCGAAGCCT	-0.249	-0.0923	-0.227	0.721	0.21	-0.24	-0.541	-0.227
CCTACTGGGCCACGAAAGGTCATTGGTTCAGTGA	4.95	4.88	4.56	0.546	5.25	3.8	1.18	3.08
CGTCCAAGGTCAGAGGGGTCAGTGAATGCCGAGT	5.33	6.54	7.18	3.32	6.41	4.28	2.82	5.91
ACTTACGGGTCAACGAGGTTATAGCGCGCGTATA	3.76	5.67	5.32	2.92	6.24	4.09	0.869	4.01
ACTCGGAGGACTAAGGTCAGAGCTACGCCAGTGA	3.15	2.89	2.54	0.168	2.34	3.35	2.6	0.805
ATATGCAGGTTAAGGGTCATTCAGGTTGGTTCGC	3.97	4.66	3.52	2.24	6.59	3.64	1.26	4.45
GCAGGCAGGTGAAACGCAGGTAACTCAGGGTGGC	-0.0937	0.946	0.484	-0.721	0.329	1.58	-0.371	-0.723
CCTAGTTGTTCAAGGTCACACACGCTATAGGTAC	4.25	4.69	4.87	2.65	4.92	4.3	4.9	4.98
TCTCGGAGGACACGAAAGGTCGGAGCTCGACATC	2.87	2.45	2.91	1.02	1.66	2.7	0.464	0.287
ATCTCTAGGTAAAAAGTTCAGTGAAAGAGAGGAC	2.67	2.69	2.46	0.695	1.04	1.22	0.595	1.56
ACAGACAGGTGAGTGGAGGTAACTCAGCTGGACG	0.51	0.417	0.421	-0.468	0.451	2.29	-0.0738	-0.0506
ATCGATAGGTCGAAGGTGAGTATACCCACCCGAA	0.922	2.06	1.56	-0.262	2.36	0.837	-0.266	-0.3
CAAACTAGGTCACCGGATGGTCAAAGTCCGCATG	4.02	5.82	5.58	1.74	4.05	3.57	1.85	1.1
